Assay results taken from PubChem BioAssay AID1159580 (chemical genetic matrix, 2015).
The campaign covered roughly 5,500 compounds. About 2,000 (36%) were called active. Not shown: some 18% with an inconclusive outcome. Cut-off read from the data, not from the text of the source: active = normalized growth mostly below about 0.91 (no sharp cut-off); inconclusive = no clear call, values can overlap the other calls; inactive = mostly above about 0.92. Some of the results follow.

Test: chemical genetic growth profiling, strain panel (AID 1159580);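 note: tested at 20 µM; growth read once vehicle control cultures reached saturation at 30 °C; 1 = growth at the plate median or of vehicle wells; lower values mean less growth of the strain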
Details: growth OD
[1] = S. cerevisiae deletion strains, locus YAL040C, strain CLN3, hits give low values
[2] = S. cerevisiae deletion strains, locus YCL061C, strain MRC1 (second series), hits give low values
[3] = S. cerevisiae deletion strains, locus YDR363W, strain ESC2, hits give low values
[4] = S. cerevisiae deletion strains, locus YER002W, strain NOP16, hits give low values
[5] = S. cerevisiae deletion strains, locus YNL128W, strain TEP1, hits give low values
[6] = S. cerevisiae deletion strains, locus YNL153C, strain GIM3, hits give low values
[7] = S. cerevisiae deletion strains, locus YNL175C, strain NOP13, hits give low values
[8] = S. cerevisiae deletion strains, locus YNL197C, strain WHI3, hits give low values
[9] = S. cerevisiae deletion strains, locus YNL224C, strain SQS1, hits give low values
[10] = S. cerevisiae deletion strains, locus YOR083W, strain WHI5 (second series), hits give low values
[11] = S. cerevisiae deletion strains, locus YGR078C, strain PAC10, hits give low values
[12] = S. cerevisiae deletion strains, locus YGR229C, strain SMI1, hits give low values
[13] = S. cerevisiae deletion strains, locus YJR075W, strain HOC1, hits give low values
[14] = S. cerevisiae deletion strains, locus YPL055C, strain LGE1, hits give low values
[15] = S. cerevisiae deletion strains, locus YPL241C, strain CIN2, hits give low values
[16] = S. cerevisiae deletion strains, locus YDL101C, strain DUN1, hits give low values
[17] = S. cerevisiae deletion strains, locus YHR030C, strain SLT2, hits give low values

Measured: normalized growth

CCCn1c(=O)c2[nH]c(-c3ccc(S(=O)(=O)O)cc3)nc2n(CCC)c1=O
inactive: [1] 0.994 | [2] 1.01 | [3] 0.958 | [4] 0.997 | [5] 1 | [6] 1.01 | [7] 0.985 | [8] 0.99 | [9] 1 | [10] 0.979

CC(C)CC(NP(=O)(O)O[C@@H]1O[C@@H](C)[C@H](O)[C@@H](O)[C@H]1O)C(=O)NC(Cc1c[nH]c2ccccc12)C(=O)O (some centres not stated)
inactive: [1] 1.01 | [2] 1.01 | [3] 1.01 | [4] 1 | [11] 1.02 | [12] 1.03 | [13] 1.03 | S. cerevisiae deletion strains, locus YMR307W, strain GAS1, hits give low values 0.994 | [5] 0.993 | [6] 1.04 | [7] 0.998 | [8] 1 | [9] 0.997 | [10] 1.01 | [14] 1.02 | [15] 1.01

O=C1NC(c2c(F)cccc2Cl)Nc2ccccc21 (configuration not stated)
inactive: S. cerevisiae deletion strains, locus YAL013W, strain DEP1, hits give low values 1.01 | S. cerevisiae deletion strains, locus YBR229C, strain ROT2, hits give low values 1.01 | S. cerevisiae deletion strains, locus YCL061C, strain MRC1, hits give low values 1.03 | [16] 1.02 | S. cerevisiae deletion strains, locus YDL134C, strain PPH21, hits give low values 1 | S. cerevisiae deletion strains, locus YDR150W, strain NUM1, hits give low values 0.987 | S. cerevisiae deletion strains, locus YEL061C, strain CIN8, hits give low values 1 | [11] 1.03 | [12] 0.988 | [17] 1 | S. cerevisiae deletion strains, locus YHR087W, strain rtc3, hits give low values 1.02 | S. cerevisiae deletion strains, locus YJL187C, strain SWE1, hits give low values 1 | S. cerevisiae deletion strains, locus YJR043C, strain POL32, hits give low values 0.998 | [13] 0.998 | S. cerevisiae deletion strains, locus YKL190W, strain CNB1, hits give low values 1.01 | S. cerevisiae deletion strains, locus YLR039C, strain RIC1, hits give low values 0.94 | S. cerevisiae deletion strains, locus YLR058C, strain SHM2 (second series), hits give low values 1.02 | S. cerevisiae deletion strains, locus YLR085C, strain ARP6, hits give low values 0.984 | S. cerevisiae deletion strains, locus YLR262C, strain YPT6, hits give low values 0.926 | S. cerevisiae deletion strains, locus YML094W, strain GIM5, hits give low values 1.05 | S. cerevisiae deletion strains, locus YMR219W, strain ESC1, hits give low values 1 | S. cerevisiae deletion strains, locus YMR263W, strain SAP30, hits give low values 0.978 | [6] 1.01 | S. cerevisiae deletion strains, locus YNL298W, strain CLA4 (second series), hits give low values 0.979 | S. cerevisiae deletion strains, locus YNL322C, strain KRE1, hits give low values 1 | S. cerevisiae deletion strains, locus YNR030W, strain Alg12, hits give low values 1.02 | [14] 1 | [15] 1.04 | S. cerevisiae deletion strains, locus YPR135W, strain CTF4, hits give low values 1.06 | S. cerevisiae strains, strain wild type, hits give low values 1.01

O=C1/C(=C/c2c(F)cccc2Cl)Cc2ccccc21
active: S. cerevisiae deletion strains, locus YLR113W, strain HOG1, hits give low values 0.834
inactive: S. cerevisiae deletion strains, locus YAR019C, strain CDC15, hits give low values 0.965 | S. cerevisiae deletion strains, locus YBL105C, strain PKC1, hits give low values 0.965 | S. cerevisiae deletion strains, locus YBR135W, strain CKS1, hits give low values 0.959 | S. cerevisiae deletion strains, locus YBR136W, strain MEC1, hits give low values 0.962 | S. cerevisiae deletion strains, locus YBR160W, strain CDC28, hits give low values 0.964 | S. cerevisiae deletion strains, locus YDL017W, strain CDC7, hits give low values 0.963 | S. cerevisiae deletion strains, locus YDL028C, strain MPS1, hits give low values 0.96 | [16] 0.96 | S. cerevisiae deletion strains, locus YDL108W, strain KIN28, hits give low values 0.967 | S. cerevisiae deletion strains, locus YDL132W, strain cdc53, hits give low values 0.96 | S. cerevisiae deletion strains, locus YDL214C, strain PRR2, hits give low values 0.96 | S. cerevisiae deletion strains, locus YDR052C, strain DBF4, hits give low values 0.977 | S. cerevisiae deletion strains, locus YDR054C, strain cdc34, hits give low values 0.961 | S. cerevisiae deletion strains, locus YDR226W, strain ADK1, hits give low values 0.967 | S. cerevisiae deletion strains, locus YDR477W, strain SNF1, hits give low values 0.945 | S. cerevisiae deletion strains, locus YER123W, strain YCK3, hits give low values 0.876 | S. cerevisiae deletion strains, locus YER133W, strain GLC7, hits give low values 0.948 | S. cerevisiae deletion strains, locus YFL009W, strain cdc4, hits give low values 0.961 | S. cerevisiae deletion strains, locus YFL029C, strain CAK1, hits give low values 0.961 | S. cerevisiae deletion strains, locus YFR003C, strain YPI1, hits give low values 0.962 | S. cerevisiae deletion strains, locus YFR019W, strain FAB1, hits give low values 0.903 | S. cerevisiae deletion strains, locus YFR028C, strain CDC14, hits give low values 0.96 | S. cerevisiae deletion strains, locus YGR040W, strain KSS1, hits give low values 0.947 | S. cerevisiae deletion strains, locus YGR052W, strain FMP48, hits give low values 0.974 | S. cerevisiae deletion strains, locus YGR092W, strain DBF2, hits give low values 0.841 | [17] 0.882 | S. cerevisiae deletion strains, locus YHR079C, strain IRE1, hits give low values 0.884 | S. cerevisiae deletion strains, locus YHR082C, strain KSP1, hits give low values 0.916 | S. cerevisiae deletion strains, locus YHR205W, strain SCH9, hits give low values 0.871 | S. cerevisiae deletion strains, locus YIL147C, strain SLN1, hits give low values 0.963 | S. cerevisiae deletion strains, locus YJL095W, strain BCK1, hits give low values 0.927 | S. cerevisiae deletion strains, locus YJL128C, strain PBS2, hits give low values 0.929 | S. cerevisiae deletion strains, locus YJL157C, strain FAR1, hits give low values 0.945 | S. cerevisiae deletion strains, locus YJR016C, strain ILV3, hits give low values 0.965 | S. cerevisiae deletion strains, locus YJR066W, strain TOR1 (second series), hits give low values 0.906 | S. cerevisiae deletion strains, locus YJR066W, strain TOR1, hits give low values 0.892 | S. cerevisiae deletion strains, locus YKL048C, strain ELM1, hits give low values 0.968 | S. cerevisiae deletion strains, locus YKL067W, strain YNK1, hits give low values 0.961 | S. cerevisiae deletion strains, locus YKL101W, strain HSL1, hits give low values 0.965 | S. cerevisiae deletion strains, locus YKL193C, strain SDS22, hits give low values 0.961 | S. cerevisiae deletion strains, locus YKL203C, strain TOR2, hits give low values 1.03 | S. cerevisiae deletion strains, locus YLR133W, strain CKI1, hits give low values 0.955 | S. cerevisiae deletion strains, locus YLR403W, strain SFP1, hits give low values 0.927 | S. cerevisiae deletion strains, locus YML070W, strain DAK1, hits give low values 0.929 | S. cerevisiae deletion strains, locus YMR001C, strain CDC5, hits give low values 0.961 | S. cerevisiae deletion strains, locus YMR205C, strain PFK2 (second series), hits give low values 0.956 | S. cerevisiae deletion strains, locus YMR277W, strain FCP1, hits give low values 0.963 | S. cerevisiae deletion strains, locus YNL006W, strain LST8, hits give low values 0.97 | S. cerevisiae deletion strains, locus YNL020C, strain ARK1, hits give low values 0.947 | S. cerevisiae deletion strains, locus YNL161W, strain CBK1, hits give low values 0.965 | S. cerevisiae deletion strains, locus YNL183C, strain NPR1, hits give low values 0.9 | S. cerevisiae deletion strains, locus YNL207W, strain RIO2, hits give low values 0.965 | S. cerevisiae deletion strains, locus YNL222W, strain SSU72, hits give low values 0.965 | S. cerevisiae deletion strains, locus YNL307C, strain MCK1 (second series), hits give low values 0.885 | S. cerevisiae deletion strains, locus YOL078W, strain AVO1, hits give low values 0.962 | S. cerevisiae deletion strains, locus YOL136C, strain PFK27, hits give low values 0.92 | S. cerevisiae deletion strains, locus YOR061W, strain CKA2, hits give low values 0.942 | S. cerevisiae deletion strains, locus YOR119C, strain RIO1, hits give low values 0.952 | S. cerevisiae deletion strains, locus YOR231W, strain MKK1, hits give low values 0.92 | S. cerevisiae deletion strains, locus YOR329C, strain SCD5, hits give low values 0.963 | S. cerevisiae deletion strains, locus YPL031C, strain PHO85, hits give low values 0.928 | S. cerevisiae deletion strains, locus YPL153C, strain RAD53, hits give low values 0.947 | S. cerevisiae deletion strains, locus YPL204W, strain HRR25, hits give low values 0.927 | S. cerevisiae deletion strains, locus YPL209C, strain IPL1, hits give low values 0.968 | S. cerevisiae deletion strains, locus YPL256C, strain CLN2, hits give low values 0.887 | S. cerevisiae deletion strains, locus YPR025C, strain CCL1, hits give low values 0.957 | S. cerevisiae deletion strains, locus YPR106W, strain ISR1, hits give low values 0.957 | S. cerevisiae deletion strains, locus YPR111W, strain DBF20, hits give low values 0.957 | S. cerevisiae deletion strains, strain NNK1, hits give low values 0.943 | S. cerevisiae deletion strains, strain TSCII, hits give low values 0.962
